Results from PubChem BioAssay AID624325 (Sanford-Burnham Center for Chemical Genomics, 2012).
Out of some 2,300 compounds screened, about 1,000 (43%) were called active. So high a share suggests a set chosen from earlier hits. Only a sample is shown. Unmarked numbers belong to inactive results.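 The calls were made as follows: active = compounds inhibiting the enzyme by at least 50% at 15 µM in any one of the replicates; inactive = the rest.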

Biological target: Fatty acid synthase (Homo sapiens) (UniProt P49327)
Assay: FAS thioesterase domain inhibitors, confirmation, biochemical, fluorescence intensity, single concentration (AID 624325);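 also: 0% = enzyme with DMSO only and 100% = wells lacking enzyme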
Settings: recombinant FAS-TE, OMFH fluorogenic substrate, at 15 µM, stronger effect = higher value

Chain of Fatty acid synthase (Homo sapiens) (P49327 whole entry, looked up, the tested form may be a part): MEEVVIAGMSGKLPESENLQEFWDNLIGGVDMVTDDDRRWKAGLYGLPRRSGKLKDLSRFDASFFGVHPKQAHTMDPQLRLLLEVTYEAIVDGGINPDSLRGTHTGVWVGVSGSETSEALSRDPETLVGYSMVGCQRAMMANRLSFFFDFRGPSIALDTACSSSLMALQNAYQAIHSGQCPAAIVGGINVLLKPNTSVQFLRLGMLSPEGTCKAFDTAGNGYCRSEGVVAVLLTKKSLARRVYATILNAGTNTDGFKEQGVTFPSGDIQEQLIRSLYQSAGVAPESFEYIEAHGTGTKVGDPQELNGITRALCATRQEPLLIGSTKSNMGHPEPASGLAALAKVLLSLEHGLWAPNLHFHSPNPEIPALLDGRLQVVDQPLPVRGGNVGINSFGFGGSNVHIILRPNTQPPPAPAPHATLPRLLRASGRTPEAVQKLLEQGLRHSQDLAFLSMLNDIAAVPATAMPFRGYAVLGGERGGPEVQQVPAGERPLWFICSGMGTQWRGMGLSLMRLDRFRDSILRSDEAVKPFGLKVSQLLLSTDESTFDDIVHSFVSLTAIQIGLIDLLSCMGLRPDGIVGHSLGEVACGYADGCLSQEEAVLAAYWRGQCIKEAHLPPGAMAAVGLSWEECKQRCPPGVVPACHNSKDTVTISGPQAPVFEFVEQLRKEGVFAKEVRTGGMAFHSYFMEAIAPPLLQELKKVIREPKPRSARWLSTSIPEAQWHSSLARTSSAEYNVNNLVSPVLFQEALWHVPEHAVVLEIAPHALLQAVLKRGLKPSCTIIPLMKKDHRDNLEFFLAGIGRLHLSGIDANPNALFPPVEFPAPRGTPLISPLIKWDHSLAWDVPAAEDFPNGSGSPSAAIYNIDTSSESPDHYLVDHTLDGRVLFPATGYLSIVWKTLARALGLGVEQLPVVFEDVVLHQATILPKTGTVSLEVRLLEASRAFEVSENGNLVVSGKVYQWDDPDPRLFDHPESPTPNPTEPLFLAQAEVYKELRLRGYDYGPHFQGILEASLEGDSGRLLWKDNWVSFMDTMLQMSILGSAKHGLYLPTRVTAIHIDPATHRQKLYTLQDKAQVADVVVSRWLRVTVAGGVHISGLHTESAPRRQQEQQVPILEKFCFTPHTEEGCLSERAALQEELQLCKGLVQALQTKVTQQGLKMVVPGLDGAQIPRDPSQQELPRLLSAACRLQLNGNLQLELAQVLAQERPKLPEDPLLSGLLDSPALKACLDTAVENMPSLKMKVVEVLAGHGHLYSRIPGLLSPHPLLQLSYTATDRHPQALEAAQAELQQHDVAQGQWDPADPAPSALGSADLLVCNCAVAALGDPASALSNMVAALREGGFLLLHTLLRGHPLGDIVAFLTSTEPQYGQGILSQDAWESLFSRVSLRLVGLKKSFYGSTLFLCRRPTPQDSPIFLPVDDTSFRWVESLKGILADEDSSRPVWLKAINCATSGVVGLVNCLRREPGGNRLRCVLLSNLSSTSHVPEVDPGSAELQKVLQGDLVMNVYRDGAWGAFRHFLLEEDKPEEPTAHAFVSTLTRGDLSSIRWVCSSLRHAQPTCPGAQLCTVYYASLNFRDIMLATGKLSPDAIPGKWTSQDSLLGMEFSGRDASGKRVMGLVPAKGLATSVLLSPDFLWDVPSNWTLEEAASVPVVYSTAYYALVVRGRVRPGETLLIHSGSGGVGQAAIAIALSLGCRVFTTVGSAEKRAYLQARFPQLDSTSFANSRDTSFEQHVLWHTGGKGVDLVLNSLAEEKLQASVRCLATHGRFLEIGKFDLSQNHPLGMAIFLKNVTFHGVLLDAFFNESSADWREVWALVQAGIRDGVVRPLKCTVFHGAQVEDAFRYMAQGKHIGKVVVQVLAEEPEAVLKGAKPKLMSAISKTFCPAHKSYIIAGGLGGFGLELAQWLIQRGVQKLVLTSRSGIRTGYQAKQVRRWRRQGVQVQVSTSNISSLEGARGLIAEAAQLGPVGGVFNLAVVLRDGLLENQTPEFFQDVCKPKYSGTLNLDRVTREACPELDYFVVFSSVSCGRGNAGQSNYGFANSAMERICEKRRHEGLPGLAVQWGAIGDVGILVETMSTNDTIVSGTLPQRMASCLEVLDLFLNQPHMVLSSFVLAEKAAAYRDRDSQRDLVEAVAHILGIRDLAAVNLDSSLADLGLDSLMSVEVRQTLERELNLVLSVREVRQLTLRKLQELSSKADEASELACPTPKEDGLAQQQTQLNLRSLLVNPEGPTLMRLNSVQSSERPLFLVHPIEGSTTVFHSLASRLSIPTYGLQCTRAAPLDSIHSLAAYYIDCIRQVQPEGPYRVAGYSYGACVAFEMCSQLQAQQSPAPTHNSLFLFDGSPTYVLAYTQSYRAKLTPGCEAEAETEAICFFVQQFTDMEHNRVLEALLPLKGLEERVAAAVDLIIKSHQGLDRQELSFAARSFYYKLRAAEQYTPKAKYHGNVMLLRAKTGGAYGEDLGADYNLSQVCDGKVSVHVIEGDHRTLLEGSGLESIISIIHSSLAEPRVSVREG

SMILES | inhibition
Fc1ccc(-n2c(Cc3ccccc3)nnc2SCc2nc(-c3ccc(Cl)cc3)no2)cc1 | 51.8% (active)
CCCCCCCCCCCCN1[C@@H](CC(C)=O)c2cc(F)cc(F)c2S1(=O)=O | 9.68%
Cc1nn(CCOc2ccc(Br)cc2)c(C)c1[N+](=O)[O-] | 36.2% (active)
O=C(NCCCCc1ccccc1)C1CC(c2ccc([N+](=O)[O-])cc2)=NO1 (centres undefined) | 59.7% (active)
O=C(/C=C/c1cccc([N+](=O)[O-])c1)NCCSCc1ccco1 | 73.2% (active)
COc1ccc(C2Nc3ccccc3C(=O)N2c2ccc(Cl)cc2)cc1Cn1cc([N+](=O)[O-])cn1 (centres undefined) | 41.9%
O=C(c1ccc(Cl)c([N+](=O)[O-])c1)N1CCN(c2ccccc2)CC1 | 58.3% (active)
O=C(OC1CCOC1=O)c1ccc(-c2nc3ccccc3s2)s1 (centres undefined) | 35.3%
Cc1noc(C)c1NC(=O)Nc1cccc2c1O[C@H](CN(C)C(=O)Nc1ccccc1)[C@@H](C)CN([C@H](C)CO)C2=O | 61.3% (active)
O=C(Nc1ccc(C2CC2(Cl)Cl)cc1)c1cccc([N+](=O)[O-])c1 (centres undefined) | 19.8%
CCOC1=C2[C@H]([C@H]3C(=O)N(c4ccccc4)C(=O)[C@H]3C1)[C@@H](c1ccccc1)N(S(=O)(=O)c1ccc(C)cc1)[C@H]2c1ccccc1 | 32.3%
CCOC(=O)N1CCN(Cc2nc3ccc([N+](=O)[O-])cc3c(=O)n2-c2cccc(OC)c2)CC1 | 76.1% (active)
O=C(Nc1ccc(N2C(=O)c3cccc4cccc(c34)C2=O)cc1)c1ccc(N2CCCCC2)c([N+](=O)[O-])c1 | 10.5%
COc1ccc(-c2nnc(SC(=O)N3c4ccccc4Sc4ccccc43)o2)cc1 | 13.1%
O=C(Nc1nnc(SCc2ccccc2Cl)s1)c1cccc([N+](=O)[O-])c1 | 51.7% (active)
Nc1c(-c2cccc(Cl)c2)cnn1-c1cccc([N+](=O)[O-])c1 | 48.9% (active)
COc1ccc(C2CC(c3ccccc3)=NN2C(=O)c2ccc(Cl)c([N+](=O)[O-])c2)cc1 (centres undefined) | 21.3%
COc1ccc2nc(Nc3nc4cc5c(cc4s3)OCCO5)sc2c1 | 17.9%
CC(=O)c1sc(N/N=C/c2ccc(C(C)C)cc2)nc1C | 19.8%
COc1ccc(CNC(=O)C[C@H]2C[C@H](C(=O)N3CCOCC3)[C@@]3(CCC4CCCC4)c4[nH]c5ccc(Cl)cc5c4CCN3C2=O)cc1OC | 83.3% (active)
O=C(Oc1cccc(N2C(=O)C3C4c5ccccc5C(c5ccccc54)C3C2=O)c1)c1ccco1 (centres undefined) | 36.3% (active)
O=C(Cc1ccc(Cl)c(Cl)c1)Nc1ccc(SC(F)F)cc1 | 37.6%
COCCNC(=O)CCCn1c(=O)c2ccccc2n(Cc2cccc([N+](=O)[O-])c2)c1=O | 37.5% (active)
CNC(=O)/C(=C\C=C\c1ccccc1)NC(=O)c1ccc([N+](=O)[O-])cc1 | 91.7% (active)
Cc1sc2nc(-c3ccccc3F)oc(=O)c2c1C | 6.55%

SMILES | inhibition
O=C(c1ccc2c(c1)N(Cc1ccc(F)cc1)C(=O)c1ccccc1S2(=O)=O)N1CCN(c2ccccn2)CC1 | 21.2%
COc1ccc(S(=O)(=O)N2CCCCC2)cc1NC(=O)c1cc([N+](=O)[O-])ccc1N1CCOCC1 | 25.8%
Cc1ccc2c(c1)-c1c(ssc1=S)C(C)(C)N2C(=O)CN1C(=O)c2ccccc2C1=O | 2.45%
COc1ccc([C@@H]2[C@@H]3C(=O)N(C(C)(C)C)C(=O)[C@@H]3[C@]3(Cc4ccccc4)C(=O)N(c4cccc(Br)c4)C(=O)N23)cc1 | 46.4% (active)
COc1ccccc1C1CC(=O)n2c(nc(-c3ccccc3)c2-c2ccccc2)S1 (centres undefined) | 0.79%
COc1ccc([N+](=O)[O-])cc1N(CC(O)Cn1nnc2ccccc21)S(=O)(=O)c1ccc(C)cc1 (centres undefined) | 65.3% (active)
O=c1oc(-c2ccco2)nc2sc3c(c12)CCCCC3 | 51% (active)
CCCc1cc(-c2nc(-c3ccc(C)cc3)cs2)ccn1 | 46.9%
Cc1cccc(NC(=O)c2cc([N+](=O)[O-])ccc2N2CCN(C)CC2)c1 | 54% (active)
O=C(NCc1ccco1)/C(=C\c1cccc([N+](=O)[O-])c1)NC(=O)c1ccco1 | 71.9% (active)
CCN(C(=O)CSc1ncnc2c1cnn2-c1ccccc1)C1CCS(=O)(=O)C1 (centres undefined) | 69.8% (active)
CC(NC(=O)Nc1cccc([N+](=O)[O-])c1)c1ccc2c(c1)OCO2 (centres undefined) | 84.4% (active)
Cc1nc2c(OCc3ccc(Cl)cc3Cl)cccn2c1N(C)CC1CC1 | 50% (active)
CC1(C)CC(=O)c2c(n(S(=O)(=O)c3ccccc3)c3ccc(NS(=O)(=O)c4ccccc4)cc23)C1 | 19.9%
CCCCOC(=O)CNc1nnc(SCC(=O)OCC)[nH]c1=O | 51% (active)
CCN1C(=O)[C@H]2[C@@H](c3ccc(SC4CCCCC4)c(OC)c3)N[C@@](Cc3ccccc3)(C(=O)OC)[C@H]2C1=O | 15.5%
O=C(Nc1ccc2ccccc2c1)/C(=C/c1cccc(Br)c1)NC(=O)c1ccco1 | 27.6%
C/C(=N\Nc1nc(N2CCOCC2)nc(N2CCOCC2)n1)c1ccc([N+](=O)[O-])cc1 | 41.8% (active)
O=C(Nc1ccccc1Cl)/C(Cl)=C(\Cl)S(=O)c1ccccc1 (centres undefined) | 76.4% (active)
Cc1ccc(S/C(=N\S(=O)(=O)c2ccc(Cl)cc2)c2ccccc2)cc1 | 29.6%
Cc1ccc(NC(=O)c2nc[nH]c2C(=O)N[C@@H](CCCCNC(=O)OC(C)(C)C)C(=O)OC(C)(C)C)cc1 | 83.9% (active)
Cc1cc(C(=O)COc2ccccc2[N+](=O)[O-])c(C)n1-c1cccc(S(=O)(=O)N2CCOCC2)c1 | 21.2%
Cc1cccc(N=C2NC(=O)/C(=C/c3cn(C)c4ccccc34)S2)c1 | -6.27%
Cc1ccc(C)c(NC(=O)CSc2nc3c(oc4ccccc43)c(=O)n2-c2ccccc2)c1 | 31.1%
O=C(COC(=O)c1cc([N+](=O)[O-])ccc1NCc1ccccc1)NC1CCCCC1 | 37.6% (active)

SMILES | inhibition
CC(C)(C)NC(=O)NC(=O)COC(=O)Cc1ccc(Cl)cc1Cl | 68.1% (active)
CC(C)Oc1ccc(Cc2n[nH]c(=S)n2Cc2ccccc2)cc1Cl | 39.1% (active)
CC(C=Cc1ccccc1)=NNS(=O)(=O)c1ccc([N+](=O)[O-])cc1 | 71.2% (active)
Cc1ccc(C(=O)N/C(=C\c2cn(S(=O)(=O)N(C)C)c3ccccc23)C(=O)N2CCCC2)cc1 | 88.2% (active)
O=C(Nc1ccccc1)c1nnsc1S(=O)(=O)c1ccc(Cl)cc1 | 72.3% (active)
O=S(=O)(c1ccc(F)cc1)n1ccc(-c2cnc(-c3ccccc3)s2)n1 | 14.5%
Cc1cc(C(=O)N/N=C/c2cc([N+](=O)[O-])cc(C)c2O)n[nH]1 | 72.6% (active)
CN(C)c1ccc(/C=C/C(=O)c2ccc(C(C)(C)C)cc2)cc1[N+](=O)[O-] | 33%
O=C1[C@H]2[C@@H](c3ccc(F)cc3)N3C(=O)N(c4ccc(C(F)(F)F)cc4)C(=O)[C@@]3(Cc3ccccc3)[C@H]2C(=O)N1C1CCCCC1 | 17.3%
COc1ccc([N+](=O)[O-])cc1NC(=O)COC(=O)/C=C/c1ccco1 | 70.8% (active)
CCCN1Cc2cccc(C(=O)Nc3ccc(S(=O)(=O)N4CCCCCC4)cc3)c2C1=O | 0.41%
O=C(Nc1cccc([N+](=O)[O-])c1)N1CCc2ccccc2C1 | 65.8% (active)
CCOc1ccc(Nc2nc(Cl)nc(N3CCN(c4ccc(OC)cc4)CC3)n2)cc1 | 12.5%
Cc1cccc(-n2c(SCC(=O)Nc3cccc(S(=O)(=O)NC4=NCCCCC4)c3)nc3ccccc3c2=O)c1C | 18.8%
COc1ccc(-c2csc3nc(-c4ccccc4F)oc(=O)c23)cc1OC | 57.9% (active)
O=C(C[C@H]1C[C@H](C(=O)N2CCOCC2)[C@@]2(CCC3CCCC3)c3[nH]c4ccc(Cl)cc4c3CCN2C1=O)NCc1ccco1 | 27.4%
Cc1ccc(N2C(=O)C3N=NN(CC(=O)N4N=C(c5cccc6ccccc56)CC4c4ccccc4)C3C2=O)cc1 (centres undefined) | 10.8%
O=S(=O)(Nc1cccc(-n2cnnn2)c1)c1cnc(Cl)c(Cl)c1 | 68% (active)
COc1ccc([N+](=O)[O-])cc1NC(=O)c1ccc(N(Cc2ccccc2C)S(C)(=O)=O)cc1 | 39.2% (active)
O=C1NC(Cc2ccccc2)c2nc3ccc(Br)cc3c(=O)n2-c2cc3ccccc3cc21 (centres undefined) | 30.7%
O=C(NCCC1=CCCCC1)c1ccc(Cl)c([N+](=O)[O-])c1 | 61.2% (active)
COc1ccc2c(c1)[C@H]1[C@H](CO2)[C@H](c2ccccc2)[C@]2(C)C(=O)Nc3cc(F)c(F)cc3C(=O)N12 | 34%
Cc1ccc(S(=O)(=O)c2nnn3c2nc(N2CCN(c4ccccn4)CC2)c2ccccc23)cc1 | 25.4%
CC(C)c1ccc2c(c1)c(SC(C)(C)C)c(CC(C)(C)C(=O)O)n2Cc1ccc(Cl)cc1 | 51.4% (active)
